Screening results deposited in PubChem by several laboratories.
PP1 inh = PP1-alpha phosphatase inhibitors, primary screen, counter-screen for PP5 inhibitor project, biochemical, fluorescence, OMFP substrate, single point | Serine/threonine-protein phosphatase PP1-alpha catalytic subunit (Homo sapiens), P62136 | purified PP1alpha | inhibition, % at 6.7 µM | 320,000 compounds, 0.9% hits | AID 2235, 2010;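 active = inhibition above the mean inhibition of all tested compounds plus 3 SD, computed separately for each screening campaign, cut at about 15% in these data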
Target sequence (P62136 whole entry, looked up): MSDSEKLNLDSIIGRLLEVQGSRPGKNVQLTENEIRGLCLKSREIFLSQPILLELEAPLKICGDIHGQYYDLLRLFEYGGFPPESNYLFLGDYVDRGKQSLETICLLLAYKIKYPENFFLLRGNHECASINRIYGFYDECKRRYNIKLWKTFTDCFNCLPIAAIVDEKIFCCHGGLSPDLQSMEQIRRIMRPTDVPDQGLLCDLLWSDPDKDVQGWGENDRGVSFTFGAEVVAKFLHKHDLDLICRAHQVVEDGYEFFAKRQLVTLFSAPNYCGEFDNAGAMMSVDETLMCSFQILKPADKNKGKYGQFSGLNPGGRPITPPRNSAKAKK
B2AR ag = beta2AR agonists driving receptor internalization, primary screen, cell-based, FAP fluorogen, flow cytometry. Beta-2 adrenergic receptor (Homo sapiens), P07550. Am2.2-beta2AR cells. response, % (no concentration beside the values). 340,000 compounds, 0.43% hits;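 active = response above a set limit, near 3 SD of response in nonfluorescent compounds, cut at about 42% in these data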
GRK2 inh = compounds blocking aptamer binding on GRK2 – biochemical, human GRK2, bead flow cytometry, HTS, primary screen. 330,000 compounds, 0.59% hits. inhibition of aptamer binding, % at 10 µM. FAM-aptamer displacement from GRK2. Beta-adrenergic receptor kinase 1 (Homo sapiens), P25098;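 active = inhibition of aptamer binding above 40%, roughly 3 SD of noise, on plates passing a quality check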;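 also: median bead fluorescence of bound FAM aptamer so fluorescent compounds give negative values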
Exocytosis inh = LAMP-1 surface exposure blockers, TALL-104 cells – cell-based, flow cytometry, MLPCN library, primary screen. AID 651702, 2012. 360,000 compounds, 0.66% hits. TALL-104 LAMP-1 surface exposure; cells stimulated with thapsigargin and PMA. inhibition, % at 10 µM;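 active = inhibition above about 55%, limit read from the data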
NadD inh = inhibitors of S. aureus NadD, primary screen, biochemical, colorimetric, uHTS | 360,000 compounds, 0.78% hits | Nicotinate-nucleotide adenylyltransferase NadD (Staphylococcus aureus N315) | AID 602399, 2012 | purified NadD enzyme, colorimetric absorbance read-out | inhibition, % at 20 µM; in the data active = inhibition above about 26%
GRK2 CP1 = GRK2 aptamer-displacing inhibitors, retest, confirmation, biochemical, cherry pick 1, bead flow cytometry | shares compounds with GRK2 inh | bead-bound GRK2, FAM-aptamer displacement | aptamer displacement, % at 10 µM | 2,000 compounds, 4% hits | AID 504451, 2011;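 active = aptamer displacement above 40%, near three times the noise of non-fluorescent compounds, on plates passing quality checks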;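 also: negative values mostly reflect intrinsic compound fluorescence rather than true enhancement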
FAM quench CP1 = aptamer fluorescence quenching in GRK2 counter-screen | shares compounds with GRK2 inh | Carboxyfluorescein RNA aptamer on beads, flow cytometry quenching; stronger effect = lower value | fluorescence response (% of DMSO), % at 10 µM | 2,000 tested, under 10 active | AID 504580;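 active = compounds that quench the bead-bound fluorescent RNA probe, cutting fluorescence to under half of the solvent control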;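 also: counterscreen run without GRK2 so only probe quenching by compound is measured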
GRK2 CP2 = GRK2 aptamer-displacing inhibitors, hit retest, confirmation, biochemical, cherry pick 2, bead flow cytometry | shares compounds with GRK2 inh | 360 tested, under 10 active | inhibition of aptamer binding, % at 10 µM | bead-bound GRK2, FAM-aptamer displacement;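 active = inhibition of aptamer binding above 40%, about triple the noise seen with nonglowing compounds, on plates passing quality control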;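 also: negative values mostly come from compounds that fluoresce themselves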
FAM quench SP = aptamer fluorescence quenching in GRK2 counter-screen; AID 588494; shares compounds with GRK2 inh; 360 tested, under 10 active; fluorescence response vs DMSO, % at 10 µM; carboxyfluorescein RNA aptamer beads, flow cytometry quenching; stronger effect = lower value;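 active = response vs DMSO under 50%, meaning signal dropped by over half, treated as fluorescence quencher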;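 also: labelled aptamer on streptavidin beads without GRK2 as a quench counter-screen; 100% = bead fluorescence of DMSO wells and lower means quenching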
Numbers without * were called inactive. Compounds with a hit are over-represented: about 2.9% of the library has one in this group of screens.

How did CCOc1ccc(C(C)=O)cc1CN1C(=O)NC2(CCCCCC2)C1=O do in these assays?
PP1 inh: 6; B2AR ag: 0; GRK2 inh: 83*; Exocytosis inh: -5; NadD inh: 0; GRK2 CP1: -34; FAM quench CP1: 102

How did COc1ccc(C2C(C#N)=C(N)Oc3cccc(O)c32)cc1 (centres undefined) do in these assays?
PP1 inh: -2; B2AR ag: -8; GRK2 inh: 1; Exocytosis inh: -5; NadD inh: -5

Results for Cc1nc2cc(C(=O)N3CCc4ccccc43)ccc2n1-c1ccc(F)c(F)c1 ?
PP1 inh: 2; B2AR ag: -5; GRK2 inh: 93*; Exocytosis inh: 1; NadD inh: -3; GRK2 CP2: -12; FAM quench SP: 100

What do the screens show for `C[C@@H](NC(=O)c1[nH]cnc1C(=O)Nc1ccccc1F)c1ccccc1`?
Exocytosis inh: 15; NadD inh: 2

How did CCN(C(=O)COC(=O)c1cc(=O)[nH]c2ccccc12)C1CCS(=O)(=O)C1 (centres undefined) do in these assays?
PP1 inh: -12; B2AR ag: -7; GRK2 inh: 49*; Exocytosis inh: -2; NadD inh: -2; GRK2 CP1: -16; FAM quench CP1: 95

How did Cc1cccc(Oc2ccc(NC(=O)C3=CC=CN4CCS(=O)(=O)N=C34)cc2)c1 do in these assays?
PP1 inh: 3; B2AR ag: 0; GRK2 inh: 0; Exocytosis inh: -3; NadD inh: -8

What do the screens show for `CN(C(=O)COC(=O)c1cccnc1Nc1cccc(C(F)(F)F)c1)C1CCS(=O)(=O)C1` (centres undefined)?
PP1 inh: 0; B2AR ag: -13; GRK2 inh: 0; Exocytosis inh: 3; NadD inh: 0; GRK2 CP1: -3; FAM quench CP1: 98

Results for COCc1cc(C)nc(N/N=C/c2ccc(Cl)c(Cl)c2)c1C#N ?
PP1 inh: -1; B2AR ag: 5; GRK2 inh: 85*; Exocytosis inh: -3; NadD inh: -9; GRK2 CP1: 2; FAM quench CP1: 101

How did CN(C)CCNc1cnn(-c2ccccc2)c(=O)c1Cl do in these assays?
PP1 inh: -4; B2AR ag: 1; GRK2 inh: 0; Exocytosis inh: 14; NadD inh: -8

Results for Cc1cc2cc(CNC(=O)COc3ccccc3)ccc2n1C ?
PP1 inh: 5; B2AR ag: -11; GRK2 inh: 23; Exocytosis inh: -4; NadD inh: 9

Results for O=C(Nc1nnc(N2CCCCCC2)s1)c1cc(-c2ccc(Br)cc2)on1 ?
PP1 inh: 0; B2AR ag: 6; GRK2 inh: 0; Exocytosis inh: 0; NadD inh: 14

Results for Cc1ccc(S(=O)(=O)NCCC(=O)Nc2nnc(C)s2)cc1 ?
PP1 inh: -2; B2AR ag: -5; GRK2 inh: 100*; Exocytosis inh: 1; NadD inh: -5; GRK2 CP1: 3; FAM quench CP1: 102

Results for COc1ccc(-c2csc(NC(C)c3nc4cc(C(F)(F)F)ccc4n3CCOCCO)n2)cc1 (centres undefined) ?
PP1 inh: 3; B2AR ag: 2; Exocytosis inh: 0; NadD inh: 5
